# From PubChem
# Only some compounds are listed: those with a hit (about 4.1% of all), similar ones and a draw of the others.
# Sm TGR block: inhibitors of Schistosoma mansoni thioredoxin glutathione reductase; Potency, µM (highest dose often 114 µM), for the others: at the top dose activity change, negative = inhibition, usual class: inhibitors; 360,000 compounds, 3% hits; purified TGR, DTNB reduction, TNB absorbance 405 nm; AID 485364; Q962Y6; note: nearly all actives have a fitted effect of over 60% in size
#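 TGR 20 nM + NADPH 100 uM (dispensed conc.), cpd preinc 15 min RT; start with NADPH (500 uM addition) then DTNB (15 mM addition). Kinetic TNB absorbance, 405 nm filter. Four-parameter Hill fit across titration.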
# AMA1 RON2 block: disrupts binding of P. falciparum AMA1 to RON2. AlphaScreen AMA1-biotinylated RON2 peptide binding. Potency, µM (highest dose often 58.2 µM), for inactives: at the top dose activity change, negative = inhibition, hits mostly inhibitors. 360,000 compounds, 0.2% hits;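 note: 0% = vehicle wells and -100% = peptide control; nearly all actives have a fitted effect of over 45% in size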
#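 AMA1 (3D7) with his tag at 25 nM final met compounds first, then biotinylated RON2 peptide at 25 nM; detection used donor plus acceptor beads, 10 µg/mL apiece, read by AlphaScreen after 30 min at room temperature.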
# AmpC inh no detg: inhibitors of E. coli AmpC beta-lactamase without detergent; P00811; AmpC nitrocefin hydrolysis, absorbance 480 nm, 0.0001% Triton; Potency, µM (doses to about 57.1 µM), for inactives: at the top dose activity change, negative = inhibition, usual class: inhibitors; 330,000 compounds, 0.52% hits;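 note: plate controls were no compound for no effect and no enzyme for full effect; nearly all actives have a fitted effect of over 20% in size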
# Target sequence (P00811 whole entry, looked up): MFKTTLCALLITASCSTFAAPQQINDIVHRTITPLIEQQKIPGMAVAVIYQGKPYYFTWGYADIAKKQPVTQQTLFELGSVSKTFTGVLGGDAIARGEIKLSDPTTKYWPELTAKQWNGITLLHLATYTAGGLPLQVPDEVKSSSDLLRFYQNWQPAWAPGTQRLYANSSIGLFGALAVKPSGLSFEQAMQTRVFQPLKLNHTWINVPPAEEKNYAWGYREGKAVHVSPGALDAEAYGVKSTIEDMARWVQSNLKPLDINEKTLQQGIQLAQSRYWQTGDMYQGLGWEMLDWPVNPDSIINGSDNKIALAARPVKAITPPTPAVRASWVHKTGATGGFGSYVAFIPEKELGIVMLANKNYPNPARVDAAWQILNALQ
#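 AmpC (5.3 nM in the dispensed reagent) in 20 mM phosphate pH 7.0 with 0.01% (detergent screen) or 0.0001% Triton X-100 was preincubated with compounds for 15 min at room temperature. Nitrocefin was then added from an 800 uM solution, and hydrolysis was followed at 480 nm.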
# FMDV inh: blocks foot and mouth disease virus | 410,000 compounds, 1.2% hits | Potency, µM (top dose mostly 57.9 µM), for inactives: at the highest dose activity change, negative = inhibition, usual class: inhibitors | FMDV antiviral cell-based qHTS | AID 1159524; calls by dose curve; tested in HEK293T cells; note: read-out not given here; nearly all actives have a fitted effect of over 45% in size
# AmpC detergent: inhibitors of E. coli AmpC beta-lactamase with detergent | P00811 | AID 485294 | 370,000 compounds, 0.041% hits | AmpC hydrolysis of nitrocefin, absorbance 480 nm, 0.01% Triton | Potency, µM (highest dose often 114 µM), for inactives: at the top dose activity change, negative = inhibition, most hits filed as inhibitors;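 note: 0% = no-compound wells and -100% = no-enzyme wells; nearly all actives have a fitted effect of over 25% in size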
#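 AmpC (5.3 nM in the dispensed reagent) in 20 mM phosphate pH 7.0 with 0.01% (detergent screen) or 0.0001% Triton X-100 was preincubated with compounds for 15 min at room temperature. Nitrocefin was then added from an 800 uM solution, and hydrolysis was followed at 480 nm.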
# * = called active by the depositor; u = inconclusive; x = not tested or not shown; [ ] = dose if it differs, or a comment. Unless noted, calls come from the whole dose curve; as a rule, active = well fitted curve in the direction sought with a large enough effect; inconclusive = small, poorly fitted or top-dose-only effect, or another doubt; inactive = no such curve, though single readings can be large; an effect the other way counts as inactive or inconclusive. Unless noted, % is set by controls: 0 for no effect and ±100 for the full control effect; potency is the fitted concentration of half-maximal effect.
SMILES,Sm TGR block,AMA1 RON2 block,AmpC inh no detg,FMDV inh,AmpC detergent
Cc1cc(C(F)(F)F)nn1Cc1ccc(C(=O)NCc2ccco2)o1,11µM*,2%,64%,-14%,-1%
Cc1ccc(-n2ncc3c(NCCCn4ccnc4)ncnc32)cc1,2%,x,x,14%,-4%
Cc1cc(NCCCCO)n2c(nc3ccccc32)c1C#N,-7%,32%,-10%,-24%,0%
CCOC(=O)C1CCCN(C(=O)C2CCN(c3nnc(C)c4c(C)n(-c5ccccc5)nc34)CC2)C1 (centres undefined),-8%,x,x,-2%,-6%
Cc1cc(C)nc(SCC(=O)NCc2ccco2)n1,56µM*,-12%,-9%,-15%,-7%
O=C(O)/C=C/C(=O)Nc1ccc(Oc2ncnc3cc(Cl)ccc23)nc1,8.9µM*,-3%,-21%,12%,2%
COCCCNC(=S)Nc1ccc(C)cc1[N+](=O)[O-],45µM*,-10%,-21%,42%,-14%
O=C(CCSc1ccccc1)Nc1nc2c(s1)COc1ccccc1-2,-22%,56%,3.2µM*,-19%,u
COc1ccc(NC(=O)CSc2nnc(NC(=O)Nc3ccccc3)s2)c(OC)c1,8%,x,x,-6%,4%
Cc1ccc2nc(SCC(=O)NCC3Cc4cccc(-c5nc(C)cnc5C)c4O3)[nH]c2c1 (centres undefined),x,x,x,10%,x
CCN1C(=O)NC(=O)/C(=C\c2cn(CC(=O)N3CCCC3)c3ccccc23)C1=O,u,-3%,-13%,-9%,-3%
Clc1ccc(N=NN2CCOCC2)cc1,6%,-2%,-19%,30%,u
COc1cccc(NC2=C(C#N)C(=O)NC(c3cccc(OC)c3O)S2)c1 (centres undefined),7.9µM*,22%,-33%,15%,1%
Cc1c(C(=O)c2no[n+]([O-])c2C(=O)c2cnn(C)c2C)cnn1C,u,-1%,-5%,40µM*,u
CO[C@H]1[C@H](NC(=O)c2ccsc2)c2ccccc2C12CCN(Cc1cnn(C)c1C)CC2,x,x,x,6%,x
Cc1ccc(Nc2nc(N)nc(CN3CCCCCC3)n2)c(C)c1,u,-7%,-5%,-16%,-13%
CCOc1ccc2nc(N(Cc3cccnc3)C(=O)c3ccc4c(c3)OCCO4)sc2c1,0%,x,x,0%,-1%
O=C(NC(=S)Nc1cccc2cc(O)ccc12)c1ccccc1Br,35µM*,17%,-36%,-7%,4%
O=C(/C=C/c1ccccc1Cl)c1cccnc1,13µM*,-2%,-9%,14µM*,4%
Cc1ccc(C)c2[nH]c(=O)c(CCNC(=O)C(C)(C)C)cc12,0%,-4%,40µM*,-5%,-4%
C=C(C)COc1ccc(-c2n[nH]c(C)c2-c2ccc(OC)cc2)c(O)c1,14%,-4%,-28%,25µM*,-11%
O=C(CSCc1ccco1)Nc1cc(C(F)(F)F)ccc1N1CCOCC1,22µM*,-7%,5%,x,u
CCN(CC)CCN(C(=O)c1ccc(C(=O)OC)cc1)c1nc2ccc(Cl)cc2s1,2%,x,x,-3%,21%
Cc1ccccc1NC(=O)C(Cc1ccccc1)N1Cc2ccccc2C1=O (centres undefined),0%,x,x,-2%,22%
COc1cccc(CN2CCCC(c3nc(-c4ccncc4)ncc3-c3ccccc3C)C2)c1O (centres undefined),x,x,x,-12%,x
SMILES,Sm TGR block,AMA1 RON2 block,AmpC inh no detg,FMDV inh,AmpC detergent
CC(=O)Oc1c(C)cc(O)c2ccccc12,40µM*,x,-31%,x,u
CCN(CC)S(=O)(=O)c1cc(NC(=O)COC(=O)c2ccc(NC(=O)CC#N)cc2)ccc1C,0%,12%,7.9µM*,-8%,4%
Cn1c(=O)c2c(-c3ccc(C(C)(C)C)cc3)n(N3CCOCC3)cc2n(C)c1=O,-5%,2%,-10%,-18%,35µM*
CC(C)(C)OC(=O)CNC(=O)c1[nH]cnc1C(=O)NCCCCCNC(=O)OC(C)(C)C,7%,114%,55%,16µM*,4%
Cc1cc(=O)oc2cc(OCc3ccc(C(=O)OCC(=O)Nc4ccccc4OC(F)F)cc3)ccc12,4%,u,22µM*,-3%,-3%
Cc1cc(NC(=O)CCS(=O)(=O)c2cc3c4c(c2)CCN4C(=O)CC3)ccc1Br,9%,x,x,-14%,1%
O=c1oc2ccccc2cc1-c1nc2ccccc2o1,0%,41%,-20%,20%,-2%
Cn1cc(CN2CCOc3ccc(C(O)C4CCCCC4)cc3C2)cn1 (centres undefined),x,x,x,-29%,x
O=C(NCc1ccccc1F)C1CCCN(S(=O)(=O)c2ccc(-n3cnnn3)cc2)C1 (centres undefined),-8%,5%,-27%,u,u
CN1CCN(C(CNC(=O)C(=O)Nc2ccccc2)c2ccc3c(c2)OCO3)CC1 (centres undefined),-5%,x,x,-6%,6%
CN(C)c1ccc(CN(C(=O)/C=C/c2ccco2)C2CCS(=O)(=O)C2)cc1 (centres undefined),25µM*,-13%,15%,-18%,-3%
COc1ccc(NC(=O)N(Cc2cc3cc(C)ccc3[nH]c2=O)CC2CCCO2)cc1 (centres undefined),6%,-10%,4%,-21%,-1%
CCOC(=O)C1CCN(/C=C2/C(=O)NC(=O)N(c3cccc(C)c3C)C2=O)CC1,8.9µM*,-2%,-29%,-7%,-13%
O=c1cc(CN2CCCCCCC2)c2ccccc2o1,x,-13%,x,-9%,x
CCN(Cc1ccccc1)c1cc2c(c3c1ccn3C)C1CCC2C1 (centres undefined),x,20µM*,x,-15%,x
NC(CSCc1cccc(Br)c1)C(=O)O (centres undefined),40µM*,32%,-44%,8%,-2%
COc1ccc(-c2sc3ccc(N4CCOCC4)cc3c2C#CC(C)(C)O)cc1,-19%,-1%,166%,-18%,7%
CCC(=O)NCCn1ccc2ccccc21,-2%,-8%,-14%,-1%,-17%
CCOc1ccc(S(=O)(=O)Nc2cc(SCC(=O)O)c(O)c3ccccc23)cc1,7.1µM*,u,-56%,u,u
CC1(C)CC(C(=O)N2CCOc3ccc(CN4CCC(Oc5cccnc5)CC4)cc3C2)CCO1 (centres undefined),x,x,x,-10%,x
Cc1ccccc1-n1c(=O)c2c3c(sc2n2cnnc12)CCCC3,7%,x,x,-23%,17%
C=C1CC(COc2cc(=O)oc3ccccc23)(c2ccccc2)OC1=O (centres undefined),x,-15%,x,14µM*,x
CCCCn1c(N)c(N(CCOC)C(=O)c2ccc(-c3ccc(Cl)cc3)o2)c(=O)[nH]c1=O,45µM*,-5%,100%,10%,-3%
Fc1ccc(C2=Nc3cccc4cccc(c34)N2)cc1,x,2%,-9%,19%,-4%
O=C(COC(=O)/C=C/c1cccc(C(F)(F)F)c1)NCc1ccccc1,-9%,3%,7.9µM*,-8%,-14%
COCCCNC(=O)/C(C#N)=C/c1c(N2CCN(c3ccccc3)CC2)nc2c(C)cccn2c1=O,35µM*,-18%,121%,-12%,2%
